Publication PMC7862700, “An all-to-all approach to the identification of sequence-specific readers for epigenetic DNA modifications on cytosine”

What follows are sequences tested against T1, FEV (Homo sapiens, UniProt Q99581 1-238) (assay: DAPPL (digital affinity profiling via proximity ligation, sequencing); 10 mM Tris-HCl pH 7.5, 50 mM NaCl, 1 mM DTT, 4% glycerol, room temperature, 30 min; GST-TFs on glutathione beads, 16-mer random dsDNA library, 0.1% formaldehyde crosslink after washing; high values mean tight binding). Conditions: protein: recombinant; tags: N-terminal GST; dsDNA, one strand shown.
T1 sequence: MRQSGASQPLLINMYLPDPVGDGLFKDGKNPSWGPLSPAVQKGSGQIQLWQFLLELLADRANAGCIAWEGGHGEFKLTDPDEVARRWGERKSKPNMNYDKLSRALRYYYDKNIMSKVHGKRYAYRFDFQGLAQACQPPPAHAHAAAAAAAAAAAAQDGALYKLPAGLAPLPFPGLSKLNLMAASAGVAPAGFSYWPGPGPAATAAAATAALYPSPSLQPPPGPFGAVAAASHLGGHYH
In short: (§1)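 Yeast served to express human transcription factors as GST fusions, which were then captured on glutathione beads and labelled with DNA barcodes. Pooled with a tag-only sample, they were incubated with 200 nmole of a 16-mer random double-stranded DNA library for 30 min at room temperature in Tris/NaCl/DTT/glycerol buffer, washed, crosslinked with 0.1% formaldehyde, ligated by proximity, amplified by PCR and sequenced. Dividing each hexamer's read frequency for a factor by its frequency for the tag-only sample gives the binding signal.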

Point of comparison: CCATGC, binding signal 1.1 fold enrichment (6-mer frequency, TF over GST control). Against it:
- CCGCTG — higher, 1.11 fold enrichment (6-mer frequency, TF over GST control)
- ACCACC — higher, 1.18 fold enrichment (6-mer frequency, TF over GST control)
- TGCCAA — higher, 1.12 fold enrichment (6-mer frequency, TF over GST control)
- GTCCCA — higher, 1.12 fold enrichment (6-mer frequency, TF over GST control)
- CCGATG — lower, 1.08 fold enrichment (6-mer frequency, TF over GST control)
- GCTGCC — higher, 1.14 fold enrichment (6-mer frequency, TF over GST control)
- TCAACA — lower, 1.05 fold enrichment (6-mer frequency, TF over GST control)
- GTCTTG — lower, 1.01 fold enrichment (6-mer frequency, TF over GST control)
- ACCACA — lower, 1.05 fold enrichment (6-mer frequency, TF over GST control)
- TGGACC — higher, 1.17 fold enrichment (6-mer frequency, TF over GST control)
- GCCCAC — higher, 1.12 fold enrichment (6-mer frequency, TF over GST control)
- CGGCCT — higher, 1.17 fold enrichment (6-mer frequency, TF over GST control)
- GGTTTT — higher, 1.13 fold enrichment (6-mer frequency, TF over GST control)
- CCACCT — higher, 1.17 fold enrichment (6-mer frequency, TF over GST control)
- TTGGTC — lower, 1.04 fold enrichment (6-mer frequency, TF over GST control)
- GGGTTC — lower, 1.03 fold enrichment (6-mer frequency, TF over GST control)
- ACGTTG — lower, 1.07 fold enrichment (6-mer frequency, TF over GST control)
- CCACAC — higher, 1.11 fold enrichment (6-mer frequency, TF over GST control)
- AGCAAC — lower, 1.08 fold enrichment (6-mer frequency, TF over GST control)
- AAAGCG — lower, 1.06 fold enrichment (6-mer frequency, TF over GST control)
- ATGGTG — lower, 1.06 fold enrichment (6-mer frequency, TF over GST control)
- TGCTGC — higher, 1.15 fold enrichment (6-mer frequency, TF over GST control)
- CATCGC — lower, 1.07 fold enrichment (6-mer frequency, TF over GST control)

Each sequence was assayed against ETV5 (Homo sapiens, UniProt P41161 1-510) in the same assay as above. Conditions: protein: recombinant; tags: N-terminal GST; dsDNA, one strand shown.
In short: as §1

Sequence of ETV5 (P41161 whole entry): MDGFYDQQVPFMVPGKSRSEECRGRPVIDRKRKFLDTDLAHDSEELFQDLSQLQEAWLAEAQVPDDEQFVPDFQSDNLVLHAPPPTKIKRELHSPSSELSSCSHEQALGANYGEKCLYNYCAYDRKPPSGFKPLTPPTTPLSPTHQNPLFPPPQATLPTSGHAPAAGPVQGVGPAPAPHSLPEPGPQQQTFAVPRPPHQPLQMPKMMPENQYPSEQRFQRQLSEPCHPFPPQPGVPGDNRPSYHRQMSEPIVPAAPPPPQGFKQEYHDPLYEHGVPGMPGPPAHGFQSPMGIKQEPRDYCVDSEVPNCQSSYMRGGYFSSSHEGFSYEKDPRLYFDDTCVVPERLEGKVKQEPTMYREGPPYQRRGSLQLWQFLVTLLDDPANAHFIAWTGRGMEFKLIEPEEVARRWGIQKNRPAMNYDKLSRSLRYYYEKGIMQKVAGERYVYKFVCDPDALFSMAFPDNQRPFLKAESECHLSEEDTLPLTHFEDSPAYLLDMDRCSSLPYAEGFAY

Point of comparison: TGGACC, binding signal 1.05 fold enrichment (6-mer frequency, TF over GST control). Against it:
- GTCTAC — higher, 1.11 fold enrichment (6-mer frequency, TF over GST control)
- GCCCCA — lower, 1.02 fold enrichment (6-mer frequency, TF over GST control)
- CGCCCG — higher, 1.06 fold enrichment (6-mer frequency, TF over GST control)
- AAGGCA — lower, 1 fold enrichment (6-mer frequency, TF over GST control)
- TGGTGC — higher, 1.1 fold enrichment (6-mer frequency, TF over GST control)
- CATACG — higher, 1.08 fold enrichment (6-mer frequency, TF over GST control)
- AAGGGT — the same, 1.05 fold enrichment (6-mer frequency, TF over GST control)
- TTGCCG — higher, 1.12 fold enrichment (6-mer frequency, TF over GST control)
- ACATGG — higher, 1.1 fold enrichment (6-mer frequency, TF over GST control)
- GTTGAT — higher, 1.14 fold enrichment (6-mer frequency, TF over GST control)
- CATCCA — lower, 1.01 fold enrichment (6-mer frequency, TF over GST control)
- ATGCCG — higher, 1.15 fold enrichment (6-mer frequency, TF over GST control)
- CCGCTG — higher, 1.06 fold enrichment (6-mer frequency, TF over GST control)
- ACCACC — higher, 1.1 fold enrichment (6-mer frequency, TF over GST control)
- TGCCAA — higher, 1.08 fold enrichment (6-mer frequency, TF over GST control)
- GCGCGC — higher, 1.08 fold enrichment (6-mer frequency, TF over GST control)
- GTCCCA — the same, 1.05 fold enrichment (6-mer frequency, TF over GST control)
- CCGATG — higher, 1.11 fold enrichment (6-mer frequency, TF over GST control)
- CCATGC — higher, 1.11 fold enrichment (6-mer frequency, TF over GST control)
- GCTGCC — lower, 1.04 fold enrichment (6-mer frequency, TF over GST control)
- TCAACA — lower, 1.04 fold enrichment (6-mer frequency, TF over GST control)
- GTCTTG — lower, 1.01 fold enrichment (6-mer frequency, TF over GST control)
- ACCACA — lower, 1.03 fold enrichment (6-mer frequency, TF over GST control)
- GCCCAC — higher, 1.16 fold enrichment (6-mer frequency, TF over GST control)
- CGGCCT — higher, 1.14 fold enrichment (6-mer frequency, TF over GST control)
- GGTTTT — higher, 1.11 fold enrichment (6-mer frequency, TF over GST control)
- CCACCT — higher, 1.07 fold enrichment (6-mer frequency, TF over GST control)
- TTGGTC — higher, 1.1 fold enrichment (6-mer frequency, TF over GST control)
- GGGTTC — higher, 1.08 fold enrichment (6-mer frequency, TF over GST control)
- ACGTTG — lower, 1.03 fold enrichment (6-mer frequency, TF over GST control)
- CCACAC — higher, 1.11 fold enrichment (6-mer frequency, TF over GST control)
- TGGTCA — lower, 1.02 fold enrichment (6-mer frequency, TF over GST control)
- AGCAAC — higher, 1.06 fold enrichment (6-mer frequency, TF over GST control)
- AAAGCG — higher, 1.18 fold enrichment (6-mer frequency, TF over GST control)
- ATGGTG — higher, 1.18 fold enrichment (6-mer frequency, TF over GST control)
- TGCTGC — higher, 1.17 fold enrichment (6-mer frequency, TF over GST control)
- CATCGC — lower, 1.04 fold enrichment (6-mer frequency, TF over GST control)

Each sequence was assayed against T2, SPIC (Homo sapiens, UniProt Q8N5J4 1-248) in the same assay as above. Conditions: protein: recombinant; tags: N-terminal GST; dsDNA, one strand shown.
T2 sequence: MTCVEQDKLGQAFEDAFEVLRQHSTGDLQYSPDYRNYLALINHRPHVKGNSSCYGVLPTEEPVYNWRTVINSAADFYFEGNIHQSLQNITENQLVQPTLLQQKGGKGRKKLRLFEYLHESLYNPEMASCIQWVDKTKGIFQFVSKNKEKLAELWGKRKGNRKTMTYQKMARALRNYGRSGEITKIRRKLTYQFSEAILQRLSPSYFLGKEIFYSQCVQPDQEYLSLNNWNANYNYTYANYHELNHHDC
In short: as §1

Point of comparison: ATGCCG, binding signal 1.17 fold enrichment (6-mer frequency, TF over GST control). Against it:
- GTCTAC — lower, 1.1 fold enrichment (6-mer frequency, TF over GST control)
- GCCCCA — lower, 1.05 fold enrichment (6-mer frequency, TF over GST control)
- CGCCCG — the same, 1.17 fold enrichment (6-mer frequency, TF over GST control)
- AAGGCA — lower, 1.01 fold enrichment (6-mer frequency, TF over GST control)
- TGGTGC — lower, 1.14 fold enrichment (6-mer frequency, TF over GST control)
- CATACG — lower, 1.04 fold enrichment (6-mer frequency, TF over GST control)
- AAGGGT — lower, 1.08 fold enrichment (6-mer frequency, TF over GST control)
- TTGCCG — lower, 1.08 fold enrichment (6-mer frequency, TF over GST control)
- ACATGG — higher, 1.18 fold enrichment (6-mer frequency, TF over GST control)
- GTTGAT — the same, 1.17 fold enrichment (6-mer frequency, TF over GST control)
- CATCCA — lower, 1.05 fold enrichment (6-mer frequency, TF over GST control)
- CCGCTG — lower, 1.08 fold enrichment (6-mer frequency, TF over GST control)
- ACCACC — lower, 1.08 fold enrichment (6-mer frequency, TF over GST control)
- TGCCAA — lower, 1.08 fold enrichment (6-mer frequency, TF over GST control)
- GCGCGC — lower, 1.15 fold enrichment (6-mer frequency, TF over GST control)
- GTCCCA — lower, 1.12 fold enrichment (6-mer frequency, TF over GST control)
- CCGATG — higher, 1.2 fold enrichment (6-mer frequency, TF over GST control)
- CCATGC — lower, 1 fold enrichment (6-mer frequency, TF over GST control)
- GCTGCC — lower, 1.01 fold enrichment (6-mer frequency, TF over GST control)
- TCAACA — lower, 1.05 fold enrichment (6-mer frequency, TF over GST control)
- GTCTTG — lower, 1.11 fold enrichment (6-mer frequency, TF over GST control)
- ACCACA — lower, 1.1 fold enrichment (6-mer frequency, TF over GST control)
- TGGACC — lower, 1.16 fold enrichment (6-mer frequency, TF over GST control)
- GCCCAC — lower, 1.13 fold enrichment (6-mer frequency, TF over GST control)
- CGGCCT — lower, 1.14 fold enrichment (6-mer frequency, TF over GST control)
- GGTTTT — lower, 1.04 fold enrichment (6-mer frequency, TF over GST control)
- CCACCT — higher, 1.19 fold enrichment (6-mer frequency, TF over GST control)
- TTGGTC — lower, 1.12 fold enrichment (6-mer frequency, TF over GST control)
- GGGTTC — lower, 1.02 fold enrichment (6-mer frequency, TF over GST control)
- ACGTTG — higher, 1.28 fold enrichment (6-mer frequency, TF over GST control)
- CCACAC — higher, 1.18 fold enrichment (6-mer frequency, TF over GST control)
- TGGTCA — lower, 1.07 fold enrichment (6-mer frequency, TF over GST control)
- AGCAAC — lower, 1.11 fold enrichment (6-mer frequency, TF over GST control)
- AAAGCG — lower, 1.08 fold enrichment (6-mer frequency, TF over GST control)
- ATGGTG — higher, 1.2 fold enrichment (6-mer frequency, TF over GST control)
- TGCTGC — higher, 1.3 fold enrichment (6-mer frequency, TF over GST control)
- CATCGC — lower, 1.03 fold enrichment (6-mer frequency, TF over GST control)
